Test results reported in PubChem BioAssay AID761 (NMMLSC, 2007).
The campaign covered roughly 190,000 compounds. About 400 (0.21%) were called active. Not shown: some 2% with an inconclusive outcome. What follows is part of a selection rich in actives, with near analogues and random picks from the rest. A number with no mark means an inactive call.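 The calls were made as follows: active = percent activity GTP binding at least 20 points away from the 100% baseline, either down as inhibitor or up as activator; inconclusive = compound flagged as likely green fluorescent from well-wide comparison; inactive = the rest.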

molecular target: Cell division control protein 42 homolog (Homo sapiens) (UniProt P60953); assay: modulators of GTP binding to wildtype Cdc42, primary screen, biochemical, multiplex bead flow cytometry, Bodipy-GTP (AID 761); conditions: GST-Cdc42 beads, at 10 µM, actives lie on both sides;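 also: median bead fluorescence of bound Bodipy-FL-GTP at 100 nM; 0% = excess unlabeled GTP control and 100% = no compound control; below 100% means less GTP binding so inhibitor and above means activator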
Sequence (P60953 whole entry, looked up): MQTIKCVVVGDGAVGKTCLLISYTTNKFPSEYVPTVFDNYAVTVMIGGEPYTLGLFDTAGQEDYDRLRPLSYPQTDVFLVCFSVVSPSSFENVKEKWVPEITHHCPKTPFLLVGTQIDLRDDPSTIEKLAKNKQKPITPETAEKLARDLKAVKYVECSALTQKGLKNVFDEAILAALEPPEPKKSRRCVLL

SMILES	percent activity (GTP binding)
COc1ccc(C)cc1NC(=O)CSc1nnc(CC(=O)Nc2ccccc2F)n1C	101%
O=C(c1cccc([N+](=O)[O-])c1)N1CCN(C(=O)c2ccco2)CC1	94%
Cc1ccc(C(=O)CS(C)(=O)=O)cc1	104%
COc1ccccc1C(=O)CSc1cccc[n+]1[O-]	94%
CCn1nc(C)c(CN2CCN(Cc3ccc(OC)c(C)c3C)C(CCO)C2)c1C (configuration not stated)	97%
O=C(COC(=O)CCc1ccc(S(=O)(=O)N2CCOCC2)cc1)Nc1cccc(Cl)c1	97%
CCN1CC(CN(C)Cc2nc(-c3ccc(Cl)cc3)no2)CC1=O (configuration not stated)	101%
Cc1ccc(C(=O)OC(C)CN2CCOCC2)cc1 (configuration not stated)	99%
O=C(O)/C=C/c1ccc(OCCCF)cc1	101%
Cc1cc(N2CCN(C)CC2)nc2ccc(NC(=S)N3CCOCC3)cc12	96%
O=C(O)Cc1sc(-c2ccccc2)nc1-c1cccs1	92%
CCCCN(C(=O)COc1ccc(NC(C)=O)cc1)C1CCS(=O)(=O)C1 (configuration not stated)	96%
O=C(COc1cc(Cl)c(Cl)cc1Cl)NCCc1ccccn1	94%
CN1CCN(c2nc(Nc3ccc(O)cc3)nc3ccccc23)CC1	95%
OC1CCCN(c2ncnc3c2nnn3Cc2c(F)cccc2Cl)C1 (configuration not stated)	94%
O=C(NN=C1CCC(=NNC(=O)c2cccnc2)CC1)c1cccnc1	96%
COC(=O)C(C)N=Cc1ccccc1 (configuration not stated)	97%
CCOC(=O)c1ccc(N/C(=N/S(=O)(=O)c2ccccc2)c2ccccc2)cc1	98%
O=C(Nc1ccc(Cl)cc1)C1c2cccc[n+]2CC(=O)N1Cc1ccc2c(c1)OCO2 (configuration not stated)	99%
CCCC(C)C(=O)NCc1ccncc1 (configuration not stated)	98%
CC(=O)Nc1nc(N(C)C)nc(N(C)C)n1	97%

SMILES	percent activity (GTP binding)
O=C(/C=C/c1ccccc1[N+](=O)[O-])OC1CCCCC1=O (configuration not stated)	97%
CCC1CCCCN1C(=O)CSc1nc2c(c(=O)n(C)c(=O)n2C)n1C (configuration not stated)	98%
CN(CCOc1ccccc1)Cc1nc2cc(Cl)ccc2c(=O)[nH]1	93%
CCCn1nc(Oc2nc(NC(C)C)nc(N(C)C)n2)ccc1=O	97%
Cc1cccc2cc(CN(Cc3ccc4c(c3)OCO4)Cc3nnnn3C3CCCC3)c(=O)[nH]c12	94%
COc1ncnc2sc3c(c12)CCCC3	103%
Cc1nnc(N/N=C/C2CC=CCC2)[nH]c1=O (configuration not stated)	96%
COC(=O)c1cc(NC(=O)CN2CCN(C(C)=O)CC2)cc(C(=O)OC)c1	99%
Cn1cnnc1Sc1ccc(S(C)(=O)=O)cc1[N+](=O)[O-]	99%
COc1ccccc1N1CCN(C(=O)c2ccc(Cl)c(S(=O)(=O)N3CCCC3)c2)CC1	100%
O=C(O)/C=C/c1cn(Cc2ccccc2)nc1-c1cccs1	135% [activator] (active)
C/C(Cn1nnc2ccccc21)=N\OC(=O)c1cc(F)c(F)cc1Cl	89%
NC(N)=Nc1nc2ccc(Br)cc2c(=O)[nH]1	93%
Cc1cc(C)cc(NC(=O)CSc2ccccc2)c1	91%
Cc1ccc2c(c1)C1CN(C)CCC1N2C(=S)Nc1ccc(Cl)cc1Cl (configuration not stated)	97%
Cc1ccc(N2C(=O)C3CC3C2=O)cc1 (configuration not stated)	98%
CCC(C)(C)NC(=O)C(c1cccc(OC)c1OC)N(CC(C)C)C(=O)CCC(=O)Nc1cc(C)on1 (configuration not stated)	99%
S=C(Nc1cccc(Br)c1)N1CCn2cccc2C1c1cccnc1 (configuration not stated)	96%
CC(=O)C1=C(C)NC2=C(C(=O)CC(C)(C)C2)C1C (configuration not stated)	96%
CCS(=O)(=O)C1=NSC2=NC(=O)/C(=C\c3cc(C)n(-c4cccc(OC)c4)c3C)C(=N)N21	93%
O=C(NNC(=S)NCCCN1CCOCC1)c1ccncc1	98%

SMILES	percent activity (GTP binding)
O=[N+]([O-])c1cccc(/C([O-])=C(/C(=S)Nc2ccccc2F)[n+]2ccccc2)c1	95%
CC(=O)N/N=C/c1cc2c(cc1[N+](=O)[O-])OCO2	97%
Cc1cccc(C(=O)NNC(=O)c2cccc([N+](=O)[O-])c2)c1	105%
COc1cccc(NC(=O)CC2C(=O)NCCN2C(=S)Nc2ccc(F)cc2)c1 (configuration not stated)	97%
Cc1ccc(CSc2nc3[nH]ncc3c(=O)[nH]2)cc1	76% (active)
COc1ccc(NC(=O)CSc2nnc(-c3ccccc3F)n2C2CC2)cc1S(N)(=O)=O	97%
CCCCCCCNc1nc(Cl)nc(NCCO)n1	92%
Cc1ccc(SC(CC(=O)c2ccc(C(C)(C)C)cc2)C(=O)O)cc1 (configuration not stated)	77% (active)
O=C(COC(=O)c1ccccc1)Nc1cccc(S(=O)(=O)N2CCOCC2)c1	96%
O=C(CSc1ccccc1)Nc1ccc(NC(=O)c2ccco2)cc1	100%
Cc1ccc(Nc2c(F)c(F)c(F)c(F)c2C(=O)O)c(C)c1	134% [activator] (active)
COc1ccc(CCNC(=O)C(=O)NCc2ccccc2C)cc1OC	100%
CCOC(=O)C(CC)/C(C)=N\NC(=O)c1cccc(C)c1 (configuration not stated)	92%
Cc1cc(C)cc(NC(=O)Cn2cnc3c(nnn3Cc3ccc(F)cc3)c2=O)c1	93%
O=C(c1ccccc1Cl)N(Cc1ccccc1F)N1C(=O)CCCC1=O	98%
NS(=O)(=O)c1ccc(NC(=O)/C=C/c2ccccc2Cl)cc1	97%
CN(C)c1nnnn1-c1ccc(Cl)cc1	96%
Cc1cccc2cc(CN(Cc3cccs3)C(c3nnnn3C3CCCC3)C(C)C)c(=O)[nH]c12 (configuration not stated)	72% (active)
COC(=O)c1ccc(-n2cnc3ccccc32)nc1	95%
CCS(=O)(=O)c1ccc(C(=O)NC)c(Cl)c1Cl	91%
